The source of these data is PubChem BioAssay AID686940 (The Scripps Research Institute Molecular Screening Center, 2013).

As a reminder, the inhibition is the relative decrease from the control value, in per cent.

The whole screen tested about 370,000 compounds, of which about 2,600 (0.7%) were called active. The sample as a whole holds a higher share of actives than the screen did. A number with no mark means an inactive call.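 Rule for the calls: active = inhibition above a per-plate cutoff, mean inhibition of test wells between control levels plus 3 SD (cut at about 38% in these data); inactive = the rest.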

Sequence of COUP transcription factor 2 (Homo sapiens) (P24468 whole entry, looked up): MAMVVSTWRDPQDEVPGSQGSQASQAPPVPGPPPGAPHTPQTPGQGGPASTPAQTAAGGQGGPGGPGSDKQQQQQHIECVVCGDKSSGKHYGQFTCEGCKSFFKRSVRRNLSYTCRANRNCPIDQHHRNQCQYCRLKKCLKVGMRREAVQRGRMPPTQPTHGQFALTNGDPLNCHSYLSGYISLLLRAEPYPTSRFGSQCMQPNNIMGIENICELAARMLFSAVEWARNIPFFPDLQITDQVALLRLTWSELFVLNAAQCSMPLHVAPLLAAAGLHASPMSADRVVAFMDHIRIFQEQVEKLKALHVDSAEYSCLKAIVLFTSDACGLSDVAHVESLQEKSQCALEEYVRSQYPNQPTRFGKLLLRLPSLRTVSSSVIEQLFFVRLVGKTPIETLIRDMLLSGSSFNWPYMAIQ

This assay addresses COUP transcription factor 2 (Homo sapiens) (UniProt P24468). The experiment in a line: NR2F2 transcriptional activity inhibitors, primary screen, cell-based, luciferase reporter, HEK293T, luminescence (AID 686940).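 Note: cells cotransfected with COUP-TFII expression vector driving the NGFI-A reporter; 0% = median of COUP-TF2 test wells and 100% = reporter-only cells.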 Particulars: HEK293T NGFI-A luciferase reporter, at 8.6 µM, active compounds read high. For orientation: Reporter assays use an easily measured gene product as a stand-in for the process of interest.
With `Cc1cc(C(=O)NN=C/C=C/c2ccco2)n[nH]1`, the inhibition was -13.9%. As to `CN(CCc1ccccc1)C(=O)Cn1nc(-c2ccccc2)ccc1=O`, the inhibition is 2.95%. Turning to `Cc1cc(OCc2ccc(C(=O)Nc3ccc(C(=O)O)cc3)o2)ccc1Cl`, the inhibition is 10.7%. As to `C[C@@H](NC(=O)c1ccccc1OCC(=O)Nc1ccc(I)cc1)C(=O)N(C)Cc1ccccc1`, the inhibition was 3.89%. In the case of `COC(=O)[C@H](C(C)C)N1CCc2nnn(Cc3ccc(C)cc3)c2-c2ccccc2S1(=O)=O`, the inhibition is 7%.

In the case of `O=C(CNS(=O)(=O)c1ccccc1F)N1CCN(c2ccccn2)CC1`, the inhibition is 8.7%. With `Nc1[nH]c(/C=C2/CCCCC2n2[nH]c(=O)n(-c3ccccc3)c2=O)c(Cc2ccccc2)[n+]1Cc1ccccc1` (stereo not given), the inhibition was 10.8%. Consider `C#CCCN([C@H](C(=O)OC)C(C)C)S(=O)(=O)c1ccc(F)cc1Br`, for which the inhibition was 17.9%. As for `Cc1cc(C(=O)NNC(=O)CCC2CCCCC2)c(C)o1`, the inhibition was 3.17%.

On to `Cc1ccc(S(=O)(=O)NCCC(=O)NC2CCN(Cc3ccccc3)CC2)cc1`, for which the inhibition was 9.92%. Turning to `Cn1c(=O)c2c(nc(NCc3ccccc3)n2CC(N)=O)n(C)c1=O`, the inhibition is 4.42%.

For `O=C(Nc1ccccc1)N1CCN(Cc2nc3ccccc3c(=O)[nH]2)CC1`, the inhibition was 13.6%. As for `Cc1ccccc1CN1CCCCC(NC(=O)Nc2ccccc2F)C1=O` (stereo not given), the inhibition is 17.2%.

For `CCOc1ccc(OCc2ccc(C(=O)N(C)c3ccccc3)o2)cc1`, the inhibition was -8.76%.

As for `COc1ccc(Cn2c(=O)sc3ccccc32)cc1OC`, the inhibition is 48.4% (active). `CC(C)CNS(=O)(=O)CC1NCCc2ccccc21` (stereo not given): the inhibition was 10.8%.

Regarding `CSc1ccc(C=Nn2c(-c3ccc(F)cc3)n[nH]c2=S)cc1`, the inhibition was -7.74%. As to `CC(C)Nc1nc(NCCOc2ccccc2Cl)c2sccc2n1`, the inhibition was 19.2%. Take `CCC(=O)Nc1ccc(C(=O)CSc2nnc(CNc3ccc(Cl)cc3)o2)cc1OC`: the inhibition is 42.1% (active).

Regarding `CC(=O)Oc1ccc(C(=O)Nc2nccs2)cc1`, the inhibition is -23.1%.

On to `CC(C)CNc1cccc2c1S(=O)(=O)N(Cc1cn(Cc3ccccc3C(F)(F)F)nn1)Cc1ccccc1O2`, for which the inhibition is 3.92%. The value for `CCCCc1c(-c2ccc(Cl)cc2)ncn1CCc1ccccc1OC` was 11.8%.

`CCCOC1CCCN(C(=O)c2cc(COc3cncc(Cl)c3)on2)C1` (stereo not given): the inhibition is -19.1%. Regarding `CCOc1ccc(N(CC(=O)Nc2c(C)n(C)n(-c3ccccc3)c2=O)S(=O)(=O)c2ccc(Cl)s2)cc1`, the inhibition is -10%. On to `CN(c1ccc(C(=O)N2CCc3ccccc3C2)cc1)S(C)(=O)=O`, for which the inhibition was -7.57%.

With `COC(=O)[C@]12C[C@H](CC(=O)N3CCOCC3)C(=O)N(Cc3ccc(Cl)cc3Cl)C1=C[C@H](C(C)C)O[C@@H]2C1CC1`, the inhibition is 1.35%. In the case of `COc1ccc(S(=O)(=O)N2C[C@H]3CON(C)[C@H]3C[C@H]2c2cccc(Br)c2)cc1`, the inhibition was 10.7%.

Take `COc1ccc(CNC(=O)COc2cccnc2[N+](=O)[O-])cc1`: the inhibition was 0.02%.

For the molecule `O=S1(=O)c2ccc(N3CCN(Cc4ccccc4F)CC3)cc2Oc2ccccc2CN1Cc1cn(Cc2ccc(Cl)cc2)nn1`, the inhibition was -6.71%. For `O=C1C(=O)N(Cc2ccc(-c3ccsc3)cc2)c2ccc(OC(F)(F)F)cc21`, the inhibition was -43.7%.

Regarding `O=C(CSc1nnc(-c2ccccn2)n1-c1ccccc1)Nc1ccc2cn[nH]c2c1`, the inhibition was 13.3%. Take `C=C(C)C#CC(Cc1ccccc1)N(CC1CC1)/C(N)=N/C(=O)OCc1ccccc1` (stereo not given): the inhibition is 5.09%.

`CCC(=O)OCCCN1C(=O)CCC12CCC(c1ccccc1)CC2` (stereo not given): the inhibition was -6.04%. As for `COc1ccc(NC(=O)C2(C)Cc3c(-c4cccc(NC(C)=O)c4)ccnc3O2)cc1OC` (stereo not given), the inhibition was -4.02%. The value for `CCCCNC(=O)C[C@H]1C[C@@]2(C(=O)OC)C(=C[C@H](COCc3ccccc3)O[C@@H]2C)N(Cc2ccc(Cl)cc2Cl)C1=O` was 1.56%.

On to `O=C(OC12CCCN(C1)/C(=C/c1cccnc1)C2)C1CCCC1` (stereo not given), for which the inhibition was 0.25%.

Take `O=S1(=O)c2c(cccc2N2CC[C@H](O)C2)O[C@@H]2CCN1C2`: the inhibition was 10.5%.

In the case of `CCn1c(CNC(=O)c2cc(OC)c(OC)c(OC)c2)cc2cc(C)ccc21`, the inhibition was 41.5% (active). Consider `Cc1ccc(C)c(N2CCN(C(=O)CCCCCn3c(=S)[nH]c4ccc(N5CCOCC5)cc4c3=O)CC2)c1`, for which the inhibition is 44.7% (active). On to `O=C(c1c(F)cccc1Cl)N1CCN(S(=O)(=O)c2ccc3c(c2)OCCCO3)CC1`, for which the inhibition is 18%. For `O=C(NC1CCC1)c1ccc(C#CC2CC2)cn1` the value was -23.3%; for `Cc1ccc(NC(=O)Nc2cc(C)nn2-c2ccccc2)cc1`, -17.6%; for `COC(=O)[C@]12C[C@H](CC(=O)NCc3ccccc3)C(=O)N(Cc3ccccc3)C1=C[C@H](COCc1ccccc1)O[C@@H]2C`, 7.28%. The value for `CN(CCc1ccccc1)C(=O)c1cccc(NC(=O)Cc2cccc(NC(=O)C3CCCN(C(=O)C4CCC4)C3)c2)c1` (stereo not given) was 9.42%; that for `CCCCCN1CCCCC(NC(=O)C(C)CCC)C1=O` (stereo not given) was 4.97%. Regarding `COc1cccc(CNc2nc(NCc3cccs3)nc3ccsc23)c1`, the inhibition was 45.6% (active). For `C=C1C(C(C)C)N(C)C2=NC(c3ccccc3)CC(=O)N12` (stereo not given) the value was -5.15%. The value for `CN(C(=O)c1cccc(NC(=O)Cc2ccc([N+](=O)[O-])cc2)c1)C1CCC1` was 33.2%; that for `O=C(NCc1ccc(Cl)cc1)C1CCN(S(=O)(=O)c2cccs2)CC1` was 5.16%. As for `O=C(Nc1ccc(Br)cc1)OCCN1C(=O)CCC12CCC(c1ccccc1)CC2` (stereo not given), the inhibition was -11.1%. As to `O=C(Nc1ccc(S(=O)(=O)NCC2CCCO2)cc1)c1ccc(F)cc1` (stereo not given), the inhibition was 45.5% (active). The value for `O=C(CSc1nc2sc3c(c2c(=O)n1-c1ccccc1)CCCC3)NN=Cc1ccc(OCc2ccccc2)cc1` was -6.12%; that for `CC(C)CSc1nnc(-c2cccnc2)n1Cc1ccccc1` was 9.79%. `Cc1ccc(-c2cn3cc(C)ccc3n2)cc1`: the inhibition was 73% (active).

On to `COc1cc(SC)ccc1C(=O)Nc1nc(C)cs1`, for which the inhibition is 67.9% (active). The value for `CC[n+]1cc(C)ccc1/C=C/c1ccc(N(C)C)cc1` was 74.1% (active); that for `COC(=O)[C@]12C[C@H](CC(=O)NCc3ccccc3)C(=O)N(CCC3=CCCCC3)C1=C[C@H](C(C)C)O[C@@H]2C1CC1` was 2.64%. Turning to `CC(C)Nc1ncnc2c1ncn2[C@H]1CN(Cc2ccncc2)C[C@@H](CO)O1`, the inhibition is -8.36%. In the case of `O=C1CC(c2ccc3c(c2)OCO3)N=C2N(CC3CC3)C/C(=C/c3ccccc3)N12` (stereo not given), the inhibition was 20.7%. `COc1cc(C(=O)NCc2nnc(SCC(=O)Nc3nc4ccc(C)cc4s3)o2)cc(OC)c1OC`: the inhibition was -8.42%. As for `O=C(Nc1cccc(S(=O)(=O)Nc2ccc(Cl)cc2)c1)c1ccc2c(c1)OCCO2`, the inhibition was 50.8% (active). Take `CCCCn1c(SCc2ncc(-c3ccccc3)o2)nc2cc(S(N)(=O)=O)ccc21`: the inhibition is 47% (active). On to `Cc1ccc(NC(=O)Cc2cccc(F)c2)c(S(=O)(=O)N2CCOCC2)c1`, for which the inhibition was -8.19%. Regarding `C=CCN1[C@@H](Cc2ccccc2)COc2cccc(N3CCSCC3)c2S1(=O)=O`, the inhibition is 5.82%. The value for `COc1cc(C(=O)NCC(=O)N2CC=C(c3ccccc3)CC2)cc(OC)c1OC` was 9.83%; that for `CC(CCN1CCC(C(O)(c2ccccc2)c2ccccc2)CC1)Oc1ccc([N+](=O)[O-])cc1Cl` (stereo not given) was 10.1%; that for `Cc1cccc(NC(=O)C[C@H]2CC[C@H]3[C@@H](COc4ccc(NC(=O)Nc5ccccc5)cc4C(=O)N3C)O2)c1` was -4.77%. As for `COc1cc(C(O)c2nc3ccccc3n2C)cc(OC)c1OC` (stereo not given), the inhibition was 10.1%.

With `CC(C)(C)NC(=O)C(c1cccnc1)N(C(=O)c1cnco1)c1ccc(C(C)(C)C)cc1` (stereo not given), the inhibition is 36.4%. For `CCc1ccc(N(CC)c2ncnc3nc[nH]c23)cc1`, the inhibition was 39.6% (active).

For the molecule `O=C1NC[C@H](CCCCN2C[C@H](Cc3ccc(O)cc3)N(CCc3ccccc3)C(=O)C2=O)N(CCc2ccccc2)C1=O`, the inhibition is -1.56%. For `CC1(C(=O)NS(=O)(=O)c2ccccc2)CCN1C(=O)Cc1ccc(-c2ccccc2)cc1` (stereo not given), the inhibition is -9.63%.

Consider `O=C1NC[C@@H](Cc2ccc(O)cc2)N(CCc2cccc(F)c2)C1=O`, for which the inhibition is 48.2% (active).

On to `CC(=O)OCCN1CCCC12CCC(c1ccccc1)CC2` (stereo not given), for which the inhibition was -6.1%. In the case of `OC[C@@H]1CN(Cc2ccncc2)C[C@H](n2cnc3c(N4CCN(c5ccccc5)CC4)ncnc32)O1`, the inhibition was 65.7% (active). Take `C[C@@H]1C[C@@H]2O[C@H]2/C=C\C=C\C(=O)Cc2c(Cl)c(O)cc(O)c2C(=O)O1`: the inhibition was 61.7% (active). With `COc1ccc(CSc2nnc(SCC(=O)Nc3ccccc3C(F)(F)F)s2)cc1`, the inhibition is -6.32%. Turning to `COc1ccc(NC(=S)NCc2cccs2)c(OC)c1`, the inhibition was 6.7%. For `N=C(N)SCc1cccc2ccccc12` the value was 38.5% (active).

`C=CCn1c(SCC(N)=O)nnc1-c1ccccc1OC`: the inhibition is 9.3%. `CC1(C)CC2CC(C)(CN2c2ncnc3ccc(Br)cc23)C1` (stereo not given): the inhibition is 16.5%.

For `CCCCN1CCN(C(=O)c2ccc3c(c2)NC(=O)C(C)(C)O3)CC1`, the inhibition is -23.3%. For `COc1ccc(CC(N)c2csc(NC(=O)Nc3ccc(C(C)C)cc3)n2)cc1` (stereo not given) the value was 15.8%; for `Cc1cc(C(=O)NC2CCCc3c2cnn3-c2cccc(C)c2C)c(C)o1` (stereo not given), 44.6% (active). For `Cc1c(C)c2cc3c4c(oc3c(C)c2oc1=O)CCCC4` the value was -4.7%.
